RORg inh – qHTS for inhibitors of ROR gamma transcriptional activity; Drosophila S2 Gal4-RORgamma UAS-luciferase reporter, 20 h; Potency, µM (series often up to 53.6 µM), for inactives: at the highest dose activity change, negative = inhibition, actives largely listed as inhibitors; hit rate 5.4% among 310,000; AID 2551, 2010; further: nearly all actives have a fitted effect of over 60% in size
Target sequence (P51450 whole entry, looked up, the tested form may be a part): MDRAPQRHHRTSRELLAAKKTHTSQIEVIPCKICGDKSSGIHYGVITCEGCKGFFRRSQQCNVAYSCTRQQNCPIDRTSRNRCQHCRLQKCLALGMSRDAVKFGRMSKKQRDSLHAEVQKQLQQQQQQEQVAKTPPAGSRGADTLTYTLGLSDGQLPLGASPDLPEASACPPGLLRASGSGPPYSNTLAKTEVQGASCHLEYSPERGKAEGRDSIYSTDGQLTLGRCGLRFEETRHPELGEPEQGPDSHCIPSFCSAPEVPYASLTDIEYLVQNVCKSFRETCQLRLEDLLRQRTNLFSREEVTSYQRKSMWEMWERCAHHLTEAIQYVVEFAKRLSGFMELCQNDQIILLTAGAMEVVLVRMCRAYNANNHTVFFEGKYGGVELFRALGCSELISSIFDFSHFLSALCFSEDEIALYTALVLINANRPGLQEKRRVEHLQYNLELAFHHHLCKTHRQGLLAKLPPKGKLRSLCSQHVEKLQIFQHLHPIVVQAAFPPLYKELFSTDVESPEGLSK
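Compounds are pin-transferred onto Drosophila Schneider cells expressing a copper-inducible Gal4–ROR gamma transactivation domain fusion. After 1 hr, copper sulfate is added to 700 uM final; luciferase is read 20 hr later.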
DT40 TDP1 no CPT – qHTS for Inhibitors of human tyrosyl-DNA phosphodiesterase 1 (TDP1): qHTS in cells in absence of CPT; DT40 Tdp1-/- hTDP1 cells, no CPT, ATP luminescence, 48 h; Potency, µM (series often up to 46.2 µM), for inactives: top-dose activity change, negative = growth inhibition, most hits filed as inhibitors; hit rate 15% among 420,000; further: nearly all actives have a fitted effect of over 55% in size
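Growth kinetics read by CellTiter-Glo luminescence after ≥48 hr at 37 °C. Cells: DT40 Tdp1-/- stably carrying human TDP1, 400 per well, compound exposure in the absence of CPT (DMSO vehicle).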
TDP1 block – qHTS Assay for Inhibitors of Tyrosyl-DNA Phosphodiesterase (TDP1); recombinant TDP1, AlphaScreen DNA substrate cleavage; Potency, µM (series often up to 130 µM), inactives show at the highest dose activity change, negative = inhibition, most hits filed as inhibitors; hit rate 0.28% among 350,000; AID 485290, 2010; further: nearly all actives have a fitted effect of over 40% in size
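E. coli-derived human Tdp1, 1 nM final. Cpd preinc 15 min RT; substrate 15 nM final, 5 min RT; AS bead mix 10 ug/ml final, 10 min RT. Signal loss = tyrosine-FITC cleavage. No-enzyme wells = max signal.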
VP16 counter – VP16 counterscreen qHTS for inhibitors of ROR gamma transcriptional activity | AID 2546, 2010 | Potency, µM (titrated, usually from 53.6 µM), for the others: at the highest dose activity, negative = inhibition, hits mostly inhibitors | hit rate 3.5% among 310,000 | Drosophila S2 Gal4-VP16 UAS-luciferase, luminescence, 20 h;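 further: Gal4-VP16 expression switched on by copper sulfate through the metallothionein promoter; nearly all actives have a fitted effect of over 50% in size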
DT40 TDP1 CPT – qHTS for Inhibitors of human tyrosyl-DNA phosphodiesterase 1 (TDP1): qHTS in cells in presence of CPT; Potency, µM (highest dose often 46.2 µM), inactives show at the highest dose activity change, negative = growth inhibition, most hits filed as inhibitors; AID 686979, 2013; hit rate 12% among 420,000; chicken DT40 Tdp1-/-;hTDP1 cells + 20 nM CPT, ATP luminescence, 48 h; further: nearly all actives have a fitted effect of over 55% in size
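Chicken DT40 Tdp1-/- cells stably complemented with human TDP1 were seeded at 400 cells/well in medium containing 20 nM camptothecin, exposed to pin-transferred compounds, and grown at 37 °C for at least 48 hr. Viability was read as ATP luminescence.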
Starred values were filed as active, the others as inactive; u = inconclusive; x = not tested or not shown; [ ] = remark or other dose. The list is not random: actives were taken first. Their share in the collection is about 19%. The call rests on the fitted dose curve; in most records, active means well fitted curve in the direction sought with a large enough effect; inconclusive means small, poorly fitted or top-dose-only effect, or another doubt; inactive means no such curve, though single readings can be large; an effect the other way counts as inactive or inconclusive. On the % scale 0 is the no-effect control and ±100 the full control effect; potency means the concentration at half of the fitted maximal effect.

SMILES	RORg inh	DT40 TDP1 no CPT	TDP1 block	VP16 counter	DT40 TDP1 CPT
CC(=O)C1C(c2ccccc2)c2c(noc2C)CC1(C)O (stereo not given)	1.6%	-2.6%	x	u	-1.2%
CC(=O)N(C(C)=O)c1c(N2CCOCC2)c2ccccc2oc1=O	12.7%	1.5%	4.3%	3.2%	-3.5%
COc1ccc(CC(N)c2csc(NC(=O)CCc3ccccc3)n2)cc1 (stereo not given)	x	20.6µM*	x	x	23.1µM*
CCOC(=O)C1CCN(C(=O)c2ccccc2NS(=O)(=O)c2ccc(C)cc2)CC1	1.2%	-15.6%	6.6%	0.0%	u
CC(C)NC(=O)C1(C)CCN1C(=O)Cc1ccc(-c2ccccc2)cc1 (stereo not given)	x	13µM*	x	x	16.4µM*
NNc1ccc(Cl)c(C(=O)O)c1	-12.2%	-0.6%	7.5%	16.8%	-20.8%
CC(C)(/C=N/O)/[N+]([O-])=C/c1ccco1	-26.0%	10.8%	0.0%	-5.9%	12.0%
Cc1ccccc1S(=O)(=O)Nc1ncnc2scc(-c3ccccc3)c12	34.2%	2.3%	11.3%	0.8%	5.9%
O=C(c1ccc2c(c1)OCO2)C1CCCN(Cc2cccc(C(F)(F)F)c2)C1 (stereo not given)	-3.8%	2.4%	1.8%	0.7%	u
CCCc1[nH]nc2c1C(c1ccccc1OC)C(C#N)=C(N)O2 (stereo not given)	18.4%	u	4.8%	8.5%	u
Cn1cc(C(=O)Nc2ccccn2)c(=O)c2ccccc21	27.0%	-22.3%	x	3.7%	-23.1%
O=C1/C(=C/c2cccc(Br)c2)SC(=S)N1/N=C/c1cc([N+](=O)[O-])ccc1O	-0.9%	u	x	-5.0%	23.1µM*
COc1ccc2nc3sc(C(=O)NCCc4ccc(Cl)cc4)cc3cc2c1	x	-13.4%	-2.1%[12.3 µM]	x	9.0%
CCOC(=O)C1=C(C)N(c2ccc(OCC)cc2)C(=O)/C1=C\c1ccco1	u	u	11.1%	-2.0%	u
COc1ccc(S(=O)(=O)N2CCN(CC(=O)Nc3cc(C(F)(F)F)ccc3Cl)CC2)cc1	31.4%	10.3µM*	0.0%	-2.6%	u
CC(C)(C)NS(=O)(=O)c1ccc2nc(NC(=O)c3ccc(N4C(=O)CCC4=O)cc3)sc2c1	-19.8%	3.5%	2.9%	-2.3%	-18.2%
CN(Cc1ccon1)C(=O)C1CCC(=O)N(Cc2ccc(Cl)cc2)C1 (stereo not given)	11.3%	2.7%	5.3%	-2.0%	1.3%
O=C(O)CSCC(=O)Nc1ccc(C2CCCCC2)cc1	2.24µM*	-4.8%	7.1%	3.16µM*	0.9%
O=C(c1ccc(N2CCN(C(=O)c3ccc(F)c(F)c3)CC2)cc1)c1cccc(F)c1	1.78µM*	13µM*	6.8%	u	23.1µM*
Cc1cccc(N(CC(=O)Nc2ccccc2C(F)(F)F)S(=O)(=O)c2ccccc2)c1C	x	14.6µM*	x	x	16.4µM*
CCCOc1ccc(N2C(=O)CC(SC(=N)N3N=C(c4ccccc4)CC3c3ccccc3)C2=O)cc1 (stereo not given)	40.2%	18.4µM*	7.4%	-3.7%	18.4µM*
O=c1[nH]cnc2c1C1(CCCC1)Cc1ccccc1-2	-1.9%	-2.3%	3.4%	-8.8%	-6.7%
CCc1ccccc1NC(=O)CN(c1cccc(C)c1C)S(C)(=O)=O	x	-2.1%	x	x	0.8%
CC(C)[C@H](NC(N)=O)C(=O)Nc1ccc2c(c1)CCC2	-9.6%	-6.0%	2.2%	1.7%	-4.1%
O=C1C(=O)N(CCN2CCOCC2)C(c2ccccc2)/C1=C(\O)c1ccc2c(c1)OCCO2 (stereo not given)	6.1%	-1.3%	4.3%	3.3%	2.6%
SMILES	RORg inh	DT40 TDP1 no CPT	TDP1 block	VP16 counter	DT40 TDP1 CPT
Cn1c(N)c(C(=O)COC(=O)c2cc(-c3ccco3)nc3ccccc23)c(=O)n(C)c1=O	u	16.4µM*	-5.1%	1.4%	20.6µM*
COc1cccc(CN(C)C(=O)COc2ccc(C(=O)c3ccc(Cl)cc3)cc2)c1OC	-12.0%	23.1µM*	-3.8%	1.9%	u
COc1ccc(/C=C/c2ccncc2)cc1OC	-20.0%	-9.2%	0.0%	3.0%	6.5%
Nn1cnnc1SCC(=O)Nc1ccc2c(c1)OCO2	-6.4%	2.2%	5.1%	-5.4%	6.9%
O=C1NC2=C(CCc3ccccc32)C(c2ccccc2)N1 (stereo not given)	-32.9%	-0.2%	-2.6%	2.1%	-0.8%
Cc1cccc(NC(=O)c2nc[nH]c2C(=O)NCCCCCCNC(=O)c2[nH]cnc2C(=O)Nc2cccc(C)c2)c1	x	23.1µM*	0.3%	x	11.6µM*
CC(C)CC(NC(=O)OC(C)(C)C)c1cn([C@@H](Cc2cc3ccccc3[nH]2)C(=O)N2CCN(C(=O)OC(C)(C)C)CC2)nn1 (stereo not given in full)	20.7%	18.4µM*	5.1%	-3.5%	18.4µM*
CC12CCC(C(=O)N3CCCCC3)([C@H](Br)C1=O)C2(C)C (stereo not given in full)	11.0%	-10.8%	-5.8%	0.0%	-1.7%
CCN(Cc1ccccc1)S(=O)(=O)c1ccc(C(=O)Nc2nnc(-c3ccccc3OC)o2)cc1	0.199µM*	8.2µM*	9.5%	0.355µM*	11.6µM*
O=C(CNC(=O)c1ccccc1Cl)c1ccccc1	8.91µM*	u	1.2%	-25.0%	-20.2%
O=C(Nc1nc(-c2ccccc2)cs1)NC1CCCCC1	24.5%	-29.4%	0.0%	-0.4%[0.365 µM]	-29.5%
COc1ccc(CCNc2nc3ccccc3c3nc(-c4cccc(C)c4)nn23)cc1OC	x	7.31µM*	2.0%	x	u
Brc1ccc2c(c1)C(c1cccs1)=NNC(c1cccnc1)=N2	u	-13.6%	7.5%	-1.3%	-10.1%
COc1ccc(-c2c3c(nc4sc(C(=O)Nc5ccc(Cl)cc5)c(N)c24)CC(C)(C)CC3=O)cc1	x	8.2µM*	x	x	16.4µM*
CCOc1ccc(-c2c(C)nn3c(C)c(C(=O)NCCc4ccc(Cl)cc4)cnc23)cc1OCC	x	6.51µM*	-0.6%	x	14.6µM*
CSc1ccc(CCNC(=O)c2ccc3c(Cl)c4c(nc3c2)CCCC4)cc1	x	23.1µM*	3.5%	x	u
CC(C)COC(=O)N1CCCCC1c1cc(C(=O)Nc2ccc3c(c2)OCO3)no1 (stereo not given)	x	-51.1%	x	x	-58.3%
Cc1ccccc1NC(=O)Cc1nc(COC(=O)c2ccc(S(C)(=O)=O)c([N+](=O)[O-])c2)cs1	x	3.66µM*	0.2%[56.1 µM]	x	2.91µM*
CC(C)C[C@@H](COCc1ccc(Cl)cc1)N1CCN(C(=O)c2ccc(C(F)(F)F)cc2)CCC1=O	x	20.6µM*	x	x	u
CCOc1cc(-c2sc(Nc3cc(C)ccc3OC)n[n+]2-c2ccccc2)ccc1OC	x	16.4µM*	x	x	14.6µM*
O=C1c2ccccc2OCOc2ccccc21	-2.5%	-4.2%	-1.0%	3.8%	-24.4%
O=C(N/N=C(\Cc1ncc[nH]1)c1ccccc1)c1cccnc1	-37.7%	4.61µM*	8.1%	-10.3%	4.61µM*
CC(C)(C)OC(=O)N1CCC(CC2CC(c3cccc(Br)c3)=NO2)(C(=O)O)CC1 (stereo not given)	21.7%	-2.4%	x	-2.0%	-10.6%
O=C(Nc1cccc(C(=O)O)c1)/C(=C/c1ccccc1)NC(=O)c1cccc(Br)c1	x	-10.6%	x	x	3.2%
